FXN GAA850 act – frataxin GAA850 promoter activation; HEK293 lucGAA850 FXN promoter luciferase reporter, 24 h; percent of 10 µM SAHA response; activation, % at 6 µM; hit rate 0.56% among 360,000; AID 540364;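 active = activation above the average of all compounds screened plus 3 SD, cutoff fixed separately per campaign, cut at about 7.5% in these data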;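 also: 0% = DMSO wells and 100% = 10 µM SAHA wells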
DAX1 inh-1 – inhibits human nuclear receptor DAX1. AID 504766. hit rate 0.99% among 340,000. HEK293 Gal4-DAX1 luciferase reporter, luminescence. P51843. inhibition, % at 6.75 µM;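 active = inhibition above the mean over all tested compounds plus 3 SD, cut at about 4.2% in these data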;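 also: 0% = DAX1-transfected cells with DMSO and 100% = empty-vector control cells with DMSO; inhibition shows as a rise in luminescence from relieved DAX1 repression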
Target sequence (P51843 207-470 limits assumed): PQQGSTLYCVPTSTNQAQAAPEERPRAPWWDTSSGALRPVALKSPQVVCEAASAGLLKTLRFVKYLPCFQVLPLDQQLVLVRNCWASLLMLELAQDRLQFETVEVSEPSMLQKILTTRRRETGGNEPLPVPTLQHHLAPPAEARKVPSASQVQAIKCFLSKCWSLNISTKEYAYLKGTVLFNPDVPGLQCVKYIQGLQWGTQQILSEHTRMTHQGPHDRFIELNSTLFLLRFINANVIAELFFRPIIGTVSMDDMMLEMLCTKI
hcDAF-12 act – activates DAF-12 receptor from parasite H. contortus. HEK293 hcDAF-12 lit1-tk-luc reporter, luminescence; 0% DMSO, 100% Δ7-dafachronic acid. activation, % at 6.8 µM. hit rate 1.4% among 370,000;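 active = activation above the mean of all tested compounds plus 3 SD, cut at about 5.5% in these data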;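 also: 100% = response to 3 µM Δ7-dafachronic acid high control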
hgDAF12 agonist – activates the H. glycines DAF-12 receptor ligand-binding domain; HEK293 GAL4-hgDAF12 UAS-luciferase reporter, agonist luminescence; normalized to butyrate control; activation, % at 6.8 µM; hit rate 1.8% among 370,000; AID 687014;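 active = activation above a cutoff set at the mean of all screened compounds plus 3 SD, cut at about 10% in these data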;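 also: 0% = DMSO wells and 100% = sodium butyrate wells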
DAX1 inh-2 – inhibitors of DAX1 repression of SF-1 activated StAR promoter; hit rate 1.1% among 370,000; inhibition, % at 6.8 µM; HEK293T StAR-luciferase reporter, SF-1/DAX-1 repression relief; AID 652010;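 active = inhibition above the mean over all tested compounds plus 3 SD, cut at about 3.6% in these data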;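 also: 0% = DAX-1 cells with DMSO and 100% = cells lacking DAX-1 with DMSO; higher inhibition means more luminescence from relief of DAX-1 repression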
ssDAF-12 act – S. stercoralis DAF-12 activation, primary screen | AID 652126 | HEK293 ssDAF-12/GRIP1 lit1-tk-luc reporter, luminescence; % of 3 µM dafachronic acid response | hit rate 1% among 370,000 | activation, % at 6.8 µM;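 active = activation above the mean over all tested compounds plus 3 SD, cut at about 0.9% in these data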;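 also: 0% = DMSO-only wells and 100% = 3 µM delta7-dafachronic acid wells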
* marks the source's active call; other numbers are inactive results; . = no result shown. An excerpt weighted towards active compounds, which were near 4.5% of everything screened.

SMILES | FXN GAA850 act | DAX1 inh-1 | hcDAF-12 act | hgDAF12 agonist | DAX1 inh-2 | ssDAF-12 act
CN1CCCN(C(=O)COc2ccc(Br)cc2)CC1 | 2 | 2 | 1 | 2 | 0 | 0
CCc1cc(OC)c(CCN)cc1OC | . | . | -2 | 0 | 0 | 0
O=C(CNC(=O)OCc1ccccc1)NC(Cc1ccccc1)P(=O)(Oc1ccccc1)Oc1ccccc1 (stereo unspecified) | . | . | -3 | 0 | -1 | -1
O=C1NC(=S)N(c2ccc(Br)cc2)C(=O)/C1=C/N1CCN(C(=O)c2ccco2)CC1 | 1 | 4.7* | 1 | 1 | 0 | -1
CCOC(=O)c1c(C)[nH]c(C(=O)C(Cc2ccccc2)N(C)C)c1C (stereo unspecified) | 1 | 0 | -2 | 3 | -1 | -1
Clc1ccc2[nH]c3c(c2c1)CCNC3 | 2 | 3 | -2 | 1 | 0 | 0.9*
NC(Cc1ccccc1)c1csc(Nc2ccccn2)n1 (stereo unspecified) | 2 | . | 4 | 11* | 2 | 0
COP(=O)(C(=O)Nc1ccccc1)C(CC(C)C)NC(=O)OCc1ccccc1 (stereo unspecified) | . | . | 3 | 2 | -1 | 0
COc1ccccc1N(CC(=O)NC1CCCCC1)C(=O)c1cnn(C(C)C)c1 | 2 | 0 | 3 | 0 | 0 | 1.3*
CCN(CC)c1ccc(/C=C2\C(=O)NC(=S)N(C)C2=O)o1 | 6 | 7.5* | 2 | 8 | 2 | 0
O=C1OC(c2ccc(Cl)cc2)=N/C1=C\N1CC2CC(C1)c1cccc(=O)n1C2 (stereo unspecified) | 2 | 2 | -1 | 5 | 0 | 1.6*
CCn1c(=O)cc(OCC(=O)N2CCC3(CC2)OCCO3)c2ccccc21 | 2 | 4.4* | 1 | 0 | 1 | -1
CCOC(=O)[C@]12Cc3ccccc3[C@H]1N(C)C(=O)c1cc(OC)ccc12 | . | . | -1 | -2 | 3.7* | -2
Cc1[nH]c2ccc(OC(F)(F)F)cc2c1CCNCc1cccc([N+](=O)[O-])c1 | 5 | -2 | -2 | -2 | 0 | -1
O=C(CN1C(=O)[C@@H](Cc2ccccc2)N=C(c2ccccc2)c2ccccc21)NC1CCCCC1 | . | . | -2 | -2 | 1 | 0
O=C(c1ccc(N2CCCCC2)c([N+](=O)[O-])c1)N1CCC2(CC1)OCCO2 | 0 | 5.1* | -1 | -1 | -1 | -2
CCOC(=O)[C@]12Cc3cc(C)ccc3[C@H]1N(C(C)C)C(=O)c1ccccc12 | . | . | 2 | -1 | 4.2* | -1
COc1cc2c(cc1OC)C13CCN4CC5=CCOC(CC(=O)O)C(C5CC41)C3N2 (stereo unspecified) | 2 | 5.7* | 1 | 2 | 0 | -1
CCN(CC)P(c1n(C)cc[n+]1C)N(CC)CC | 0 | 6.2* | -1 | 0 | 0 | -1
Cc1cccc(N=C2c3cc([N+](=O)[O-])ccc3-c3c2cc([N+](=O)[O-])cc3[N+](=O)[O-])c1 | 0 | 0 | 0 | -3 | -1 | -1
Cn1c(O)c(C(=Nc2ccccc2)SCc2ccccc2Cl)c(=O)n(C)c1=O | -2 | -1 | 5 | 4 | 0 | -1
CC1(C)CN=C(Nc2nc3ccccc3s2)S1 | 1 | 3 | 5 | 10 | 3 | 1.5*
CN(C)c1ccc(/C=C2\C(=O)NC(=O)N(CCc3ccc(F)cc3)C2=O)cc1 | -1 | 5.5* | -1 | -1 | 0 | -2
N=c1c2c(-c3ccccc3)c(-c3ccccc3)n(Cc3ccccc3)c2ncn1C1CCC(O)CC1 (stereo unspecified) | . | . | -1 | 1 | -2 | -1
Cc1ccc(N2Cc3ccccc3-n3nncc3C2)cc1 | . | . | -2 | 1 | -1 | -1
SMILES | FXN GAA850 act | DAX1 inh-1 | hcDAF-12 act | hgDAF12 agonist | DAX1 inh-2 | ssDAF-12 act
CN(C)C(=O)Oc1ccnc2cc(Cl)ccc12 | 0 | 5.5* | -2 | -2 | -1 | -2
COC(=O)C1C(OC(=O)c2ccccc2)CC2CCC1[N+]2(C)C (stereo unspecified) | . | . | 1 | 1 | 0 | -1
Nc1c(C(=O)NCCCc2ccccc2)c2nc3ccccc3nc2n1Cc1cccs1 | -3 | -2 | 2 | -4 | -2 | 2.3*
CN1c2ccc(Br)cc2[C@H]2NCC[C@H]2[C@H]1CO | . | . | 4 | 2 | -1 | 0
CC/C(=N\Nc1ccccc1)c1c(O)n(C)c(=O)n(C)c1=O | 1 | -1 | 4 | 0 | 0 | -1
Cc1ccccc1NC(=S)NC(NC(=O)CF)C(Cl)(Cl)Cl (stereo unspecified) | 3 | 5.6* | 1 | -5 | 0 | -1
CN(C)[C@@H]1C(=O)C(C(N)=O)=C(O)[C@@]2(O)C(=O)C3=C(O)c4c(O)cccc4[C@@](C)(O)[C@H]3[C@H](O)[C@@H]12 | 2 | 0 | -2 | 1 | 1 | -1
NC(Cc1ccccc1)[P+](=O)O (stereo unspecified) | . | . | -1 | -1 | -1 | -1
CSc1nc(Cl)c(Br)c(N2CC2)n1 | 0 | 4.6* | 0 | -2 | 1 | -1
CCOC(=O)c1cccc(C2=C(CNC(=O)c3ccc([N+](=O)[O-])cc3)[C@H]3CC[C@@H](C2)N3Cc2ccccc2)c1 | -2 | 1 | 1 | 1 | 0 | -2
O=c1[nH]c(=O)n(-c2ccc(Br)cc2)c(O)c1C=NCCN1CCCCC1 | 2 | 6.4* | 0 | 1 | 1 | -1
Cc1cc(C(=O)Nc2ccc3c(c2)OCCO3)nn1C(C)(C)C | 6 | 5.7* | 2 | 7 | 1 | 0
Cn1cccc1/C=C1\C(=O)NC(=O)N(Cc2ccccc2Cl)C1=O | 6 | 3 | 1 | 0 | 0 | -1
COc1ccc(C2=NS(=O)(=O)N(C)C(C(=O)N3CCC4(CC3)OCCO4)=C2)cc1OC | 0 | -1 | 0 | 0 | 0 | -1
CN1C(=O)[C@@]23C[C@]4(c5c[nH]c6ccccc56)c5ccccc5N(S(=O)(=O)c5ccccc5)[C@@H]4N2C(=O)[C@@H]1SS3 | . | . | -9 | -14 | . | -4
Cc1cccc(-n2c(O)c(C=NCCN3CCCCC3)c(=O)[nH]c2=O)c1 | 1 | 0 | -2 | -1 | -1 | -1
CN(C)c1ccc([N+](=O)[O-])c([N+](=O)[O-])c1 | 2 | 4.4* | 1 | -2 | 0 | -1
